High-throughput results from PubChem BioAssay.
Apoferritin bind: qHTS Assay for Identification of Novel General Anesthetics | apoferritin/1-aminoanthracene competitive binding, fluorescence | Potency, µM (titrated, usually from 77.5 µM), inactives show top-dose activity change, negative = displacement, hits mostly inhibitors | 350,000 compounds, 0.074% hits; note: nearly all actives have a fitted effect of over 20% in size
Target sequence (P02791 2-175 limits assumed): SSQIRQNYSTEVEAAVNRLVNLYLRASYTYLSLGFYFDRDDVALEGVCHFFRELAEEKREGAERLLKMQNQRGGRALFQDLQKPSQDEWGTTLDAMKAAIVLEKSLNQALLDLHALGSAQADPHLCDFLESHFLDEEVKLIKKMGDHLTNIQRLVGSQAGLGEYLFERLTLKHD
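Probe: 1-aminoanthracene (50% saturated, PBS). Protein: horse-spleen apoferritin, 10 uM. Incubation: 10 min, room temperature. Detection: 380 nm excitation, 535 nm emission. Analysis: normalized response, four-parameter Hill.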
mIDH1 inhibitor: qHTS for Inhibitors of mutant isocitrate dehydrogenase 1 (IDH1): qHTS. Isocitrate dehydrogenase [NADP] cytoplasmic (Homo sapiens), O75874. IDH1-R132H enzyme, NADPH consumption, diaphorase/resazurin fluorescence. Potency, µM (highest dose often 76.6 µM), for inactives: at the highest dose activity change, negative = inhibition, actives largely listed as inhibitors. 390,000 compounds, 0.093% hits; note: nearly all actives have a fitted effect of over 65% in size
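IDH1-R132H (0.5 ug/mL) preincubated 30 min with compound, then NADPH (0.016 mM) and alpha-KG (2 mM) added; 80 min at RT, pH 7.5. Remaining NADPH coupled via diaphorase/resazurin to fluorescence (540/590 nm); concentration-response curves normalized to no-enzyme control.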
PKM2 act: qHTS Assay for Activators of Human Muscle isoform 2 Pyruvate Kinase. Potency, µM (series often up to 57.5 µM), inactives show at the top dose activation, actives largely listed as activators. 260,000 compounds, 0.34% hits. AID 1631, 2009. purified PKM2, Kinase-Glo ATP luminescence, activation; response scale: 0% is enzyme alone, no compound; note: nearly all actives have a fitted effect of over 55% in size
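Kinase-Glo luminescence reports ATP generated from ADP (0.1 mM) and PEP (0.5 mM) by purified hPK-M2 after 1 h at room temperature, pH 7.2 imidazole buffer; intermediate enzyme activity allows detecting inhibitors and activators.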
GALK inhibitor: qHTS Assay for Inhibitors of Human Galactokinase (GALK). P51570. Purified GALK, Kinase-Glo residual ATP luminescence. Potency, µM (titrated, usually from 57.5 µM), without a hit: top-dose activity change, negative = inhibition, most hits filed as inhibitors. 270,000 compounds, 0.007% hits. AID 1868, 2009
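Compounds were pin-transferred into ATP buffer (35 uM final), then GALK plus galactose (5 nM, 100 uM final) was added. After 1 h at room temperature, Kinase-Glo Plus was added and luminescence read after 10 min.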
TrxR1 inh: qHTS Assay for Inhibitors of Mammalian Selenoprotein Thioredoxin Reductase 1 (TrxR1): qHTS | recombinant rTrxR1, NADPH fluorescence consumption, selenite substrate | Potency, µM (series often up to 114 µM), for inactives: top-dose activity change, negative = inhibition, most hits filed as inhibitors | Thioredoxin reductase 1, cytoplasmic (Rattus norvegicus), O89049 | 390,000 compounds, 1% hits; note: nearly all actives have a fitted effect of over 65% in size
Target sequence (O89049 whole entry, looked up): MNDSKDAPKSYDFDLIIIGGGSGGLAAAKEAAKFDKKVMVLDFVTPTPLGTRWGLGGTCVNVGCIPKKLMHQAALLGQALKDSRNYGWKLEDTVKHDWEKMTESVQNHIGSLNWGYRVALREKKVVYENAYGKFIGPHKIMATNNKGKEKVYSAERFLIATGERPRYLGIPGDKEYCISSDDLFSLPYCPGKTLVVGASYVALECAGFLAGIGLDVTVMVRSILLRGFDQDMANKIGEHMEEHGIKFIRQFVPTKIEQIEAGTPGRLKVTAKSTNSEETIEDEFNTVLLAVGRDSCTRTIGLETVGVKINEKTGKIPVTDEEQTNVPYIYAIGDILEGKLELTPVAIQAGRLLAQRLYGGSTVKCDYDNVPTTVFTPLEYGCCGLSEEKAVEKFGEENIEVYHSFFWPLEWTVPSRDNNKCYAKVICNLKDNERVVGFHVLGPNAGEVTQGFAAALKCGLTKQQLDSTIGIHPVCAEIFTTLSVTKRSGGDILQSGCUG
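Rat TrxR1 (90 nM in the dispensed reagent) was pre-reduced with 400 uM NADPH for 5 min at room temperature, then incubated with compound for 15 min. After 400 uM selenite was added, NADPH fluorescence (Ex 340/Em 450 nm) was followed for 8 min.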
TrxR1 substrate: qHTS Assay for Substrates of Mammalian Selenoprotein Thioredoxin Reductase 1 (TrxR1): qHTS. Thioredoxin reductase 1, cytoplasmic (Rattus norvegicus), O89049. purified TrxR1 substrate turnover, NADPH consumption readout. Potency, µM (titrated, usually from 114 µM), without a hit: at the highest dose activity change, negative = substrate turnover. 390,000 compounds, 0.01% hits. AID 588456, 2011; note: nearly all actives have a fitted effect of over 50% in size
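Rat TrxR1, dispensed at 90 nM, was prereduced with 400 uM NADPH (final) for 5 min at ~22 deg C, then incubated with compound 15 min before 400 uM selenite. A first-read NADPH fluorescence drop versus no-compound background flagged substrates.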
Numbers without * were called inactive; ? = inconclusive; . = no result given; ! = not confirmed by another sample; [ ] = remark or other dose. In the library only some 1.3% were active in any assay of this set; here they are far more common. Calls come from the whole dose curve; as a rule, active = well fitted curve in the direction sought with a large enough effect; inconclusive = small, poorly fitted or top-dose-only effect, or another doubt; inactive = no such curve, though single readings can be large; an effect the other way counts as inactive or inconclusive. % is set by controls: 0 for no effect and ±100 for the full control effect; potency is the fitted concentration of half-maximal effect.

SMILES | Apoferritin bind | mIDH1 inhibitor | PKM2 act | GALK inhibitor | TrxR1 inh | TrxR1 substrate
CCOC(=O)c1c(C)oc2nc(C)nc(NCC3CCN(Cc4ccc(Cl)cc4)CC3)c12 | -7% | -9% | . | . | 11% | 3%
COCCn1c(SCC(=O)c2ccc3c(c2)OCCO3)nnc1-c1ccco1 | -14% | 5% | 0% | 2% | ? | 6%
COc1cccc(NC(CNS(=O)(=O)c2ccc(Cl)cc2)c2ccccc2)c1 (configuration not stated) | 11% | . | . | . | 9% | -2%
COc1ccc(OC)c(Nc2nc(=O)c3cccnc3s2)c1 | -17% | 12% | 8.9µM* | -1% | -11% | -6%
O=C(/C=C1\NC2(CCCC2)Cc2ccccc21)N1CCOCC1 | -1% | 2% | 3% | 0% | 40µM* | -4%
Cc1ccc(CCNC(=O)CS(=O)Cc2nc(-c3ccccc3F)oc2C)cc1 (configuration not stated) | -15% | -8% | . | 5% | 32µM* | 2%
C(=N\Nc1ccc2nncn2n1)/c1ccco1 | 3% | 1% | -1% | -3% | -17%[57.1 µM] | -2%[57.1 µM]
Cc1cc(C)n2nc(SCc3cc(=O)oc4cc(C)c(C)cc34)nc2n1 | -6% | . | -9% | -4% | . | .
CCn1ccnc1C(O)c1ccc(N(C)C)cc1 (configuration not stated) | -15% | 3% | 0% | 9% | 40µM* | 13%[57.1 µM]
CC(=O)C1=C(OC(=O)C(C)C)c2ccccc2S(=O)(=O)N1Cc1ccccc1 | -21% | 3% | . | . | -17% | -5%
CC(=O)N1CCCc2cc(S(=O)(=O)Nc3ccccc3C)ccc21 | 3% | 6% | 4% | 14% | 21% | 7%
NC(=O)C1CCN(S(=O)(=O)c2ccc3c(c2)OCCO3)CC1 | 2% | 0% | 15% | 11% | -20% | -12%
Cc1cc2c(cc1S(=O)(=O)Nc1cccc(C)c1C)n(C)c(=O)c(=O)n2C | -18% | 14% | 0.5µM* | . | 0% | -4%
COc1cc2c(NC3CCN(C)CC3)nc(N3CCCN(C)CC3)nc2cc1OCCCCCN(C)C | . | . | . | . | ? | 81%
Nc1ccc(Nc2ccccc2)c(Cl)c1 | 7.9µM* | 16% | 10% | 1% | ? | 2%[11.4 µM]
COc1ccc(N2CCN(C(=O)c3cc(S(=O)(=O)N4CCC(C)CC4)cn3C)CC2)cc1 | 2% | 23% | . | . | 19%[57.1 µM] | 4%[57.1 µM]
CCOc1ccc(CNC(=O)c2ccc3nc(Cc4ccc(OC)cc4)oc3c2)cc1OC | 3% | -4% | . | . | 26%[57.1 µM] | 0%[57.1 µM]
CCc1ccc(NC(=O)CSC2=C(C#N)C(c3ccco3)C3=C(CCCC3=O)N2)cc1 (configuration not stated) | -14% | 4% | -3% | 4% | -10% | 1%
CSc1ccc(C2c3c(oc4cc(C)cc(C)c4c3=O)C(=O)N2CCO)cc1 (configuration not stated) | ? | . | . | . | -2% | 1%
Cc1onc(-c2ccccc2Cl)c1C(=O)NCc1ccco1 | -17% | 8% | 22% | 7% | 50µM* | 3%
COc1ccccc1NC(=O)C(=O)NCCc1csc(-c2cccc(F)c2)n1 | 38% | 7% | . | . | 6%[57.1 µM] | -9%[57.1 µM]
CCN(C(=O)COC(=O)/C=C/c1ccco1)C1CCCCC1 | . | 1% | . | . | 35µM* | -6%
O=C1c2ccccc2NC(c2ccc3c(c2)OCO3)N1Cc1ccco1 (configuration not stated) | . | . | . | . | 68% | 137%
CCS(=O)(=O)Nc1ccc(C2=NN(C(=O)c3ccco3)C(c3ccco3)C2)cc1 (configuration not stated) | . | 4% | . | . | -28% | -14%
CCc1nnc(NS(=O)(=O)c2ccc(NC(=S)NC(=O)c3ccc(Br)cc3)cc2)s1 | -10% | ? | 0% | 0% | 50µM* | -19%
SMILES | Apoferritin bind | mIDH1 inhibitor | PKM2 act | GALK inhibitor | TrxR1 inh | TrxR1 substrate
Cc1ccc(S(=O)(=O)NCC23C=CC(O2)C2C(=O)N(c4ccccc4)C(=O)C23)cc1 (configuration not stated) | -23% | 8% | 12% | -4% | 2.8µM* | 0%
O=C1CC(c2ccc(Cl)cc2)CC(=O)C1CS(=O)(=O)c1ccccc1 (configuration not stated) | ? | 11% | -10% | 4% | ? | 8%
CCCCC1(Br)C(=O)N(c2ccccc2)N(c2ccccc2)C1=O | . | 9% | . | . | 28µM* | -3%
CC(NC(=O)Cn1ccsc1=N)C12CC3CC(CC(C3)C1)C2 (configuration not stated) | -22% | 5% | -22% | 2% | 16%[57.1 µM] | -13%
COc1ccccc1NC(=O)CSc1nnc(N)s1 | -8% | -1% | . | . | 13µM* | -2%[57.1 µM]
Oc1cc(CNCc2ccccc2)c(O)cc1CNCc1ccccc1 | . | -2% | . | . | 79µM* | -10%
S=C1NC(c2ccccc2)=CC(c2ccccc2)N1 (configuration not stated) | -9% | 0% | 2% | 8% | 3%[57.1 µM] | -1%[57.1 µM]
O=C(Nc1ccc(Br)cc1F)C1CCN(c2nc3ccccc3[nH]2)CC1 | 41% | -5% | . | . | 21%[57.1 µM] | 4%[57.1 µM]
CC(=O)Nc1c(NC(C)C)c2ccccc2oc1=O | -6% | -8% | 1% | -1% | -8%[57.1 µM] | -7%[57.1 µM]
COc1cc(CN2CCN(S(=O)(=O)c3ccccc3)CC2)cc(OC)c1O | -4% | 17% | . | . | 20µM* | 1%
Cc1ccc(Nc2nc3ccccc3nc2Nc2c(C)n(C)n(-c3ccccc3)c2=O)cc1 | -4% | -9% | 0% | . | ? | -9%
CC(=O)Oc1oc(-c2ccccc2)nc1/C=N/c1ccccn1 | -7% | -2% | -5% | -4% | 7.1µM* | -3%
Cc1cc2c(cc1S(=O)(=O)Nc1ccc(F)cc1)n(C)c(=O)c(=O)n2C | -18% | 6% | 2.5µM* | . | 12%[57.1 µM] | 9%[57.1 µM]
CCN(CC)c1ccc(NC(=O)CCS(=O)(=O)c2cccc3nsnc23)c(C)c1 | -20% | 7% | . | 1% | 79µM*! | -4%
Cc1cc(N2CCN(S(=O)(=O)c3ccc4ccccc4c3)CC2)n2ncnc2n1 | -10% | 4% | 18µM* | 3% | 15%[57.1 µM] | -12%
COC(=O)c1ccc(CCc2cc(O)c(Br)cc2O)cc1 | . | 11% | . | . | 22µM* | 0%
